Laboratory results reported in PubChem BioAssay AID1001 (Sanford-Burnham Center for Chemical Genomics, 2008).
The campaign covered roughly 200,000 compounds. About 50 (0.03%) were called active. The sample holds actives, similar compounds and a random draw of the others, so the mix is not that of the screen. How the calls were made is not given here. Measured potencies and affinities stand elsewhere.

molecular target: Alkaline phosphatase, tissue-nonspecific isozyme (Homo sapiens) (UniProt P05186); test: human TNAP enzyme activators, primary screen, biochemical, luminescent, no phosphate acceptor, uHTS (AID 1001); conditions: purified TNAP, luminescent activation assay, at 20 µM, stronger effect = higher value
Sequence (P05186 whole entry, looked up): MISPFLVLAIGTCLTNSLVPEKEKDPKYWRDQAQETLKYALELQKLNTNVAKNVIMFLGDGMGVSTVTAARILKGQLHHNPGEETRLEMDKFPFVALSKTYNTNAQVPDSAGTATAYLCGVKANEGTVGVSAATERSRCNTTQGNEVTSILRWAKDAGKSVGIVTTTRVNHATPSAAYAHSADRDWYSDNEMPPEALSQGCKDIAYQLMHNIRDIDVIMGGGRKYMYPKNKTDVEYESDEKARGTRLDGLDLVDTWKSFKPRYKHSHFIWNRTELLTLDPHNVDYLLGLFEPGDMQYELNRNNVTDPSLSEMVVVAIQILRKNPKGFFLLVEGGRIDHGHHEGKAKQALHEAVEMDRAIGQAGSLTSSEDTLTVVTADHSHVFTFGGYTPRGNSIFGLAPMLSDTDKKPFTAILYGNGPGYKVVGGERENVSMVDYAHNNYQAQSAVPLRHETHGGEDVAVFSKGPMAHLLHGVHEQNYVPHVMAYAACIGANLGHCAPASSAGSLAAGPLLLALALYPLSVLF

Activation fold, active:
O=C(OCC1O[C@@H](OC(=O)c2cc(O)c(O)c(O)c2)[C@@H](OC(=O)c2cc(O)c(O)c(O)c2)[C@@H](OC(=O)c2cc(O)c(O)c(O)c2)[C@@H]1OC(=O)c1cc(O)c(O)c(O)c1)c1cc(O)c(O)c(O)c1 (stereo partly specified) 3
CCN(CC)c1ccc(N=Cc2ccc(N(CC)CC)cc2O)cc1 6

Activation fold, inactive:
Cc1ccccc1NC(=O)c1ccc(S(=O)(=O)C(F)F)cc1 1.1
CCN(CC)c1ccc(C=Nc2ccc(C)cc2)c(O)c1 0.9
CC(=O)OCCCN1C(=O)c2ccc(Br)cc2C1=O 1
COc1ccc(-n2cc(CNCCc3nc(C)cc(C)n3)c(-c3ccccc3Cl)n2)cc1 1
COC(=O)Nc1nnc(CCc2ccccc2)s1 0.9
O=C(NCCCN1CCCC1=O)c1ccc(OCc2ccccc2)cc1 1.1
Cc1cc(C)c(-c2csc(NC(=O)C3=NN(c4ccccc4)C(=O)CC3)n2)c(C)c1 0.9
Cn1c(=O)c2c(ncn2CC(=O)N/N=C/c2ccco2)n(C)c1=O 1.1
O=S(=O)(Nc1ccc2c(c1)OCO2)c1ccccc1 1.1
COc1ccc(Cl)cc1NC(=O)CN1CCC(n2nnc3ccccc32)CC1 1.1
CCCc1cc(C(=O)NNC(=S)NCC)c2ccccc2n1 1.1
Cc1ccc(CNC(=O)C2(NC(=O)Nc3ccc(C)cc3)CCCCC2)cc1 1.2
CCOc1ccccc1-c1c2cc(O)c(=O)cc-2oc2cc(O)c(O)cc12 0.6
Cc1cc(NC(=O)CN2CCN(C)CC2)no1 1.1
COc1ccc2[nH]c(=O)c(CN(CCN3CCCC3)C(=O)Nc3ccccc3Cl)cc2c1 1.1
CC(=O)c1sc(NC(=O)C(C)(C)C)nc1C 1.1
COc1ccc2nc(C)cc(SCC(=O)NNC(=O)COc3cccc4ccccc34)c2c1 2.1
O=[N+]([O-])c1ccccc1-c1cc(-c2ccccc2O)n[nH]1 2.1
Cn1ncc2c(NNC(=O)c3ccc(Cl)cc3Cl)ncnc21 2.4
COc1ccc2nc(C)cc(SCC(=O)NNC(=O)COc3ccc(C)cc3)c2c1 1.1
CCc1ccc(CNC(=O)Cn2nc(-c3ccccc3)ccc2=O)cc1 1
CNC(=S)NNC(=O)c1ccc2c(c1)OCO2 1.6
Cc1cccc(NCc2nc(-c3ccccc3)no2)c1 1.1
COC(=O)c1ccc2nc(Nc3nc4ccc(F)cc4s3)sc2c1 1.2
O=C(CCC(=O)NNc1nc2ccccc2c2nc(-c3ccccc3)nn12)NCCCN1CCCC1=O 1.1
Clc1ccc(-c2nc3ccccn3c2CN2CCCCC2)cc1 1.1
CC(=O)c1ccc(NC(=O)COc2ccc3c(c2)OCO3)cc1 1.1
CC(C)(Oc1ccc(Cl)cc1)C(=O)NCc1ccc(S(N)(=O)=O)cc1 1.2
COC(=O)c1cc(O)c(O)c(O)c1 1
Clc1ccc(OCCn2ccnc2)c(Cl)c1 1
COC(=O)c1ccc(/C=C2\N=C(SC)SC2=O)cc1 1.1
S=C(NCCCn1ccnc1)Nc1ccc(Cl)cc1Cl 1
COc1ccc(/C=C2/SC(=O)N(CC(=O)NCCC(C)C)C2=O)cc1OC 1.1
CCc1ccc2oc(-c3ccc(OC)cc3)cc(=Nc3c(C)n(C)n(-c4ccccc4)c3=O)c2c1 0.9
COc1ccccc1CC(Cc1nc2ccccc2[nH]1)c1nc2ccccc2[nH]1 (stereo unspecified) 2.8
Cc1cccc(C)c1NC(=O)C1(N(Cc2ccco2)C(=O)c2ccccn2)CCCC1 1
c1ccc2c(c1)Nc1nccnc1S2 1
O=C(CSc1nnc(-c2ccccc2)n1-c1ccc(Cl)cc1)N/N=C/c1ccco1 1
CCOC(=O)CSc1nc2c(sc3ccc([N+](=O)[O-])cc32)c(=O)n1Cc1ccco1 1.1
CC(C)N1CC(O)=C(c2nc3ccccc3[nH]2)C1=N 1.4
COc1ccc(NC(=O)CC2C(=O)N(Cc3cccs3)C(=S)N2C(C)C)cc1 (stereo unspecified) 1.1
CCOC(=O)CSc1nnc(NCC(=O)OC(C)C)c(=O)[nH]1 1.2
Clc1ccc(SCCn2ccnc2)cc1 1.1
Cc1sc(NC(=O)CSc2nnc(COc3ccc(Cl)cc3)n2C)c(C#N)c1C 1.1
O=c1[nH]c(NCCO)nc2c1C1(CCCCC1)Cc1ccccc1-2 1
Cc1ccc(/C=N/NC(=O)c2nn(C)cc2Cl)cc1 1.1
COc1ccc(S(=O)(=O)Nc2ccccc2C)cc1 1
COc1cccc(OCCOCCNCCO)c1 1.1
Cn1c(N/N=C2\CCCc3ccccc32)nc2c1c(=O)n(Cc1ccccc1)c(=O)n2C 2.9
CCOC(=O)CNC(=O)C(CO)NC(=O)OCc1ccccc1 (stereo unspecified) 1.1
C/C(=N\NC(=O)c1ccc(Cn2cc([N+](=O)[O-])cn2)o1)c1cccc(NC(=O)C(C)C)c1 1.1
Cc1c(Cl)c(C(=O)NNC(=S)Nc2ccc(F)cc2)nn1C 2.7
Cc1cccc(C)c1NC(=O)C1(N(C(=O)c2ccccn2)c2ccc(O)cc2)CCCCC1 1
CCOc1ccc(N(C(=O)c2cnsn2)C(C(=O)NC2CCCCC2)c2ccncc2)cc1 (stereo unspecified) 1.2
O=C(O[C@@H]1OC2COC(=O)c3cc(O)c(O)c(O)c3-c3c(cc(O)c(O)c3O)C(=O)O[C@@H]([C@H]1O)[C@@H]2O)c1cc(O)c(O)c(O)c1 1.3
Cn1cc(Cl)c(C(=O)NC2CCCC2)n1 1.1
O=C(CN1CCOCC1)NCCC12CC3CC(CC(C3)C1)C2 1.2
CSC1=C(C#N)C2(CCCC2)C(C#N)=C(N)N1 1.1
O=C1c2ccc(Br)cc2C(=O)N1c1ccc(Cc2ccncc2)cc1 1.1
CC(C)(C)c1ccc(C(=O)NNC(=O)c2ccc(Cl)cc2)cc1 1.9
Cc1cc(NC(=O)CCC(=O)N(Cc2ccco2)C(C(=O)NC2CCCCC2)c2cccs2)no1 (stereo unspecified) 1.1
COc1cc(OC)cc(-c2nnc(Nc3nc4c(F)cccc4s3)o2)c1 1.2
COCCNC(=S)N/N=C(\C)c1ccccc1OC 1.1
N=c1c2c(-c3ccccc3)c(-c3ccccc3)n(Cc3ccco3)c2ncn1CCCn1ccnc1 2.7
